Assay outcomes (PubChem BioAssay)
Dicer inh = inhibitors of human Dicer processing of pre-microRNA; Q9UPY3; cat-ELCCA pre-miR-21 Dicer processing, chemiluminescence; stronger effect = higher value; z-score at 25 µM; 47,000 tested, 6% active; AID 1347074; in the data active = z-score above about 3, passing the limit was not always enough;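 note: plate controls were vehicle for no effect and no enzyme for full effect; higher signal means more uncleaved substrate so more Dicer inhibition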
Target sequence (Q9UPY3 whole entry, looked up): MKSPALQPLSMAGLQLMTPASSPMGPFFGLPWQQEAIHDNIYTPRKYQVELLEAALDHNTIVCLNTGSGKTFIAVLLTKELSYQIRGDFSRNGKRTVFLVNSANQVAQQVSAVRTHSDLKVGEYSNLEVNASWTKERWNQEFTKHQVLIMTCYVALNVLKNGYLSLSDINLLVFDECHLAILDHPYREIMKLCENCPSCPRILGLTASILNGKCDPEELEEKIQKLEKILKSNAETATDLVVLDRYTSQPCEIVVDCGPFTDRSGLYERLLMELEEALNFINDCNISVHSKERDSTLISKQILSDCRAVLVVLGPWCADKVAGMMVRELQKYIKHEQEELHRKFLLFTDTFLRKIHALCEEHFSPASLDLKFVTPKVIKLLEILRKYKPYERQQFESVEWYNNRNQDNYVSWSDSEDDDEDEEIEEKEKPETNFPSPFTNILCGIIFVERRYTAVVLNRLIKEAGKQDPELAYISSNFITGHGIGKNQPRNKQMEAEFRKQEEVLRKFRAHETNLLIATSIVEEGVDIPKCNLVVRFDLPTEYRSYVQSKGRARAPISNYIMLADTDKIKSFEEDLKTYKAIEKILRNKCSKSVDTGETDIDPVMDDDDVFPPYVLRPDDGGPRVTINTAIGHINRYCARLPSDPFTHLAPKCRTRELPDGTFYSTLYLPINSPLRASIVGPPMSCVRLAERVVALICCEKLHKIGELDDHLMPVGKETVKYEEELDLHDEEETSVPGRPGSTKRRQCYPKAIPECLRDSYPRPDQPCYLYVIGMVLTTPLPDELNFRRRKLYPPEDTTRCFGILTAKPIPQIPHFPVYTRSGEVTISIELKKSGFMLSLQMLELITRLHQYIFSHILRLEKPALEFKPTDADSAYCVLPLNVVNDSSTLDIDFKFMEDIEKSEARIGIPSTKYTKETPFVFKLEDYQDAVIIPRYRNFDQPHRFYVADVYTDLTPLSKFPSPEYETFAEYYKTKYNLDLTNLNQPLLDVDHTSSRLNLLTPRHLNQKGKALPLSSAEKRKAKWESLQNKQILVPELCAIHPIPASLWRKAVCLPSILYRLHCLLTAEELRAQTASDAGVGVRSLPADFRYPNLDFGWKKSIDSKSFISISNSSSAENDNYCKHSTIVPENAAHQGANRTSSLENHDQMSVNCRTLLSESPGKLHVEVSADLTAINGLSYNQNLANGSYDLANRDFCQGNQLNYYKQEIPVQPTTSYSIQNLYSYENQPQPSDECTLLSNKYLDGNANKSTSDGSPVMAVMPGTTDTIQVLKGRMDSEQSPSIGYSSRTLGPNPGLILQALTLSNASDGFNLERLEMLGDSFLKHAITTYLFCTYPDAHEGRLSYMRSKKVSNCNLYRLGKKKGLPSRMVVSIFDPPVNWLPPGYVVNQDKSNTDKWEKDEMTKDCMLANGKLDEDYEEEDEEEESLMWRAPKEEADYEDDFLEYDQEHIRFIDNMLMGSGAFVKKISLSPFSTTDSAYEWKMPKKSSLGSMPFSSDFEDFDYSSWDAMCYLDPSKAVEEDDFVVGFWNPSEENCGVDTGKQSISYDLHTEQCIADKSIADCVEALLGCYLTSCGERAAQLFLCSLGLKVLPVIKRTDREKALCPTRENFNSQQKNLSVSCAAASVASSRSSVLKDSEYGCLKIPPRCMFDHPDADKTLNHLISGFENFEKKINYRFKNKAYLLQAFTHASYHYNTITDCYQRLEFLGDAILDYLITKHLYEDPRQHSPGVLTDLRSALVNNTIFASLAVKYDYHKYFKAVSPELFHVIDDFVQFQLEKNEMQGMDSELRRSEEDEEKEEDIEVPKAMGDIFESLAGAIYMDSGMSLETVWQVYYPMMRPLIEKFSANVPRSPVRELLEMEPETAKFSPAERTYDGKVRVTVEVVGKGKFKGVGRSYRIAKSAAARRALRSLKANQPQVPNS
* hit, by the source's call. The full list was thinned out, with hits kept by preference.

Screening O=C(O)Cc1nc2ccc(Cl)cc2[nH]1 returned Dicer inh -0.26.
Screening CCOC(=O)c1c(C)n(-c2ccccc2)c2cc(Br)c(O)cc12 returned Dicer inh 3.7*.
`CCOC(=O)C1=C(C)NC2=C(C(=O)CC(C)(C)C2)C1c1ccc(F)cc1` (stereo unspecified) gave Dicer inh 0.51.
`O=C(COc1ccc2c(=O)c(Oc3ccccc3Br)coc2c1)OC1CCCCC1` gave Dicer inh -0.81.
COc1ccccc1-c1nn(-c2ncccc2C(F)(F)F)c(=O)o1 was read as Dicer inh -1.1.
For O=C(O)CCCc1c[nH]c2ccccc12 the results were Dicer inh 0.68.
`Cc1ccc(C(=O)CSc2nc(C)cc(=O)[nH]2)cc1` gave Dicer inh 4.6*.
CN(C)S(=O)(=O)N(CC(=O)Nc1ccc(F)c(F)c1)c1ccccc1 was read as Dicer inh 4.3*.
Screening C=CCN1C(=O)C(O)(CC(=O)c2ccc3c(c2)OCO3)c2ccccc21 (stereo unspecified) returned Dicer inh 4.3*.
For Cc1nc(-c2ccc3c(c2)OCC3)sc1C(=O)Nc1ccc(N2CCCCC2)cc1 the results were Dicer inh 2.2.
Screening CCOc1ccc(N2C(=O)C3ON(c4ccccc4)C(c4ccco4)C3C2=O)cc1 (stereo unspecified) returned Dicer inh -1.3.
`CCCCOC(=O)NC(Nc1ccc(OC)cc1)(C(F)(F)F)C(F)(F)F` gave Dicer inh -1.3.
N#Cc1cccnc1N1CCN(C(=O)Nc2ccc(OC(F)(F)F)cc2)CC1 was read as Dicer inh 3.1*.
Screening Cc1nn2c3ccccc3n(CC(=O)c3ccccc3)c2nc1=O returned Dicer inh -0.28.
Screening Nc1ncnc2nc(N3CCOCC3)[nH]c12 returned Dicer inh 0.89.
CC(=O)Nc1sc2c(c1C(=O)O)CC(C)(C)OC2 was read as Dicer inh -1.3.
`COc1ccc(CCN2C(=O)CSC2=Nc2ccc(F)c(Cl)c2)cc1OC` gave Dicer inh -0.59.
For CNC(=S)NNC(=O)C(C)Oc1ccccc1-c1ccccc1 (stereo unspecified) the results were Dicer inh 1.8.
For CCOC(=O)N1CCN(c2ncc3c(n2)CC(c2ccc(OC)c(OC)c2)CC3=O)CC1 (stereo unspecified) the results were Dicer inh 3.5*.
Screening Cc1onc(-c2c(Cl)cccc2Cl)c1C(=O)N=S(C)(=O)c1ccc(C(F)(F)F)cn1 (stereo unspecified) returned Dicer inh -1.5.
`CC(C)(C)c1ccc(-c2nc(SCC(=O)c3ccc(Cl)cc3)n[nH]2)cc1` gave Dicer inh -0.27.
For COc1ccc(-n2cccc2)c([N+](=O)[O-])c1 the results were Dicer inh -0.45.
Screening c1cc(-c2nc3cc4sc(-c5ccn[nH]5)nc4cc3s2)[nH]n1 returned Dicer inh 3.2*.
`COc1cc(/C=N/N=C2/SC(CC(=O)O)C(=O)N2C)cc(OC)c1OC` (stereo unspecified) gave Dicer inh 2.5.
For COc1cc(C2/C(=C(\O)c3ccc(Cl)cc3)C(=O)C(=O)N2Cc2cccnc2)ccc1O (stereo unspecified) the results were Dicer inh -0.52.
Screening Cc1c(C(=O)N(Cc2cccs2)C2CCS(=O)(=O)C2)oc2ccccc12 (stereo unspecified) returned Dicer inh 1.7.
Cc1cc(C)nc(Nc2n[nH]c(Cc3ccccc3)n2)n1 was read as Dicer inh 0.13.
`CCOC(=O)c1nn(-c2ccccc2Cl)cc(Sc2nnc(C(F)(F)F)n2C)c1=O` gave Dicer inh -0.31.
For Nc1ccc(-c2nc3ccc(-c4nc5ccc(N)cc5[nH]4)cc3[nH]2)cc1 the results were Dicer inh 2.1.
For Fc1cccc(CN2CCN(Cc3ccccn3)CC2)c1 the results were Dicer inh 0.51.
Screening CSc1nnc2c(n1)OC(c1ccc(OCC(=O)O)cc1)Nc1ccccc1-2 (stereo unspecified) returned Dicer inh 0.76.
For Cc1nnc2sc(-c3ccc(Cl)c(N)c3)nn12 the results were Dicer inh -0.55.
Cc1cc(NC(=O)/C(C#N)=C/c2ccc(Cl)cc2Cl)no1 was read as Dicer inh -0.56.
For N#CC1=C(Nc2ccccc2Cl)SC(c2ccncc2)NC1=O (stereo unspecified) the results were Dicer inh 0.01.
For COC(=O)c1[nH]c2cscc2c(=O)c1C(=O)OC the results were Dicer inh 2.6.
CN(CCO)c1nc2cc(Cl)ccc2s1 was read as Dicer inh -0.17.
For Cc1ccccc1C(=O)Cc1ccc(C(N)=O)cc1 the results were Dicer inh -0.31.
For COc1c(Cl)cc(Cl)c(OC)c1C(=O)NCCCN(C)C the results were Dicer inh -1.6.
`Cc1cc(Cl)ccc1NC(c1cccnc1)c1ccc2cccnc2c1O` (stereo unspecified) gave Dicer inh 11*.
O=C(c1cnn2c1NC(c1ccc(F)cc1)CC2C(F)(F)F)N1CCCCC1 (stereo unspecified) was read as Dicer inh 0.98.
CCOC(=O)NC(=S)NNC(=O)c1cccnc1 was read as Dicer inh 0.44.
Screening COC(=O)C1=C(C)NC2=C(C(=O)CC(c3ccc(OC)cc3)C2)C1c1ccc(OC)cc1OC (stereo unspecified) returned Dicer inh -2.1.
Screening O=c1[nH]c2ccccc2c2oc(-c3ccccc3)nc12 returned Dicer inh -1.2.
For c1ccc(CCc2nc3ccccc3[nH]2)cc1 the results were Dicer inh 3.2*.
For O=C(CCc1ccccc1)NNc1ccc(F)cc1F the results were Dicer inh -1.4.
`c1ccc(Nc2nc(-c3cccs3)cs2)cc1` gave Dicer inh -1.4.
`CN(C)C(=S)SCC(=O)c1ccc(Cl)cc1` gave Dicer inh 4.9*.
`C(=C\N1CCCCC1)/c1nnnn1-c1ccc(-c2ccccc2)cc1` gave Dicer inh 0.97.
Screening Cc1ccc2ccc(C(Nc3ccccn3)c3ccccc3)c(O)c2n1 (stereo unspecified) returned Dicer inh 5.9*.
Screening COc1ccccc1C1CCN(Cc2ccc(Cl)cc2Cl)CC1 returned Dicer inh -0.25.
Screening O=C(O)CCCCCNc1ncnc2ccccc12 returned Dicer inh 2.7.
`O=C(Oc1ccc2c(c1)oc(=O)c1ccccc12)c1ccco1` gave Dicer inh -0.17.
Screening Cc1nc(N2CCN(Cc3ccc4c(c3)OCO4)CC2)[nH]c(=O)c1CCC(C)C returned Dicer inh 3.7*.
For Fc1ccc2c(c1)-c1c(cnc3cc(-c4ccccc4)nn13)CO2 the results were Dicer inh -0.67.
For CSc1cccc(NC(=O)CSc2ccc(C(F)(F)F)cn2)c1 the results were Dicer inh 0.4.
`COC(=O)C1=C(C)NC(=O)CC1c1ccc(F)cc1` (stereo unspecified) gave Dicer inh 2.2.
Screening COc1ccc(/C(O)=C2\C(=O)C(=O)N(Cc3cccnc3)C2c2ccc(O)c(OC)c2)cc1 (stereo unspecified) returned Dicer inh 1.7.
O=C(CC1(O)C(=O)N(CCc2ccccc2)c2ccc(Cl)cc21)c1cccs1 (stereo unspecified) was read as Dicer inh 4.2*.
CCOC(=O)CN1C(=O)C(O)(CC(=O)c2ccc(C)o2)c2ccccc21 (stereo unspecified) was read as Dicer inh -0.56.
For O=C(Nc1ccc(Sc2ccccc2)nc1Sc1ccccc1)c1cccs1 the results were Dicer inh -0.73.
For O=C(CSc1nc(C(F)(F)F)cc(=O)[nH]1)c1ccc(Cl)cc1 the results were Dicer inh -1.2.
